From the supplement of paper PMC9402605
± gives the standard deviation of the averaged measurements.

Test system: Caenorhabditis elegans N2
Experiment: egg-laying rate relative to DMSO control (M9 buffer background) (fraction of control); higher = more egg-laying
Conditions: 60 µM, 1 h
Method: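 About 20 young-adult wild-type C. elegans (N2) per well in 96-well plates were exposed to 60 uM compound for 1 h at room temperature, either in M9 buffer (to find stimulators) or in 12.3 mM serotonin + 7.7 mM nicotine (NS, to find inhibitors). Eggs per worm per hour were counted by automated imaging and normalised to the mean of proximal DMSO control wells. Values average the primary screen and two retests of the worm-active (wactive) Egl modulators.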

| Structure (SMILES) | egg-laying rate |
| --- | --- |
| CCOc1ccc(/C=C/[N+](=O)[O-])cc1 [wact-385] | 0.274 ± 0.14 |
